An excerpt weighted towards active compounds, which were near 7.8% of everything screened.
NOMO-1 viab = STK33 inhibitor candidate reducing NOMO-1 cell viability; NOMO-1 AML viability, CellTiter-Glo luminescence, 72 h; 7.5% of 37,000 active; AID 2330; inhibition, % (test concentration not listed); in the data active means inhibition above about 80%
Hedgehog inh = blocks Sonic Hedgehog signaling. inhibition, % (no concentration beside the values). 2.1% of 22,000 active. AID 2313. Shh-LIGHT2 Gli-luciferase reporter, 30 h;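 active means mean inhibition across valid replicates above about 65%, limit read from the data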;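 further: pathway switched on by Shh-conditioned medium diluted 1 in 25 in low serum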
MITF inh = blocks MITF activity; inhibition, % (concentration not given with the values); 0.28% of 37,000 active; TRPM1 promoter luciferase, luminescence, 24 h; in the data active means inhibition above about 85%;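 further: human melanocyte line stably carrying TRPM1 promoter luciferase reporter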
PD-1 reversal = reversal of PD-1 mediated T-cell inhibition. primary human CD4 T cells, PD-L1 beads, CellTiter-Glo 96 h. activation, % (concentration not given with the values). 29,000 tested, under 10 active; call rule not given here;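 further: 0% = median vehicle wells and 100% = positive control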
The depositor's hits bear a star; ? = inconclusive; / = no result given.

SMILES	NOMO-1 viab	Hedgehog inh	MITF inh	PD-1 reversal
CCNC(=S)NCC1CC1	-9	/	2	2
COC(=O)c1cccc(NC(=O)CN(c2ccc(F)cc2)S(C)(=O)=O)c1C	109*	/	6	/
C=C1C(=O)OC2CC1C(OC(C)=O)C/C(C)=C\CC/C(C)=C\CC[C@]2(C)O (some centres not stated)	111*	87*	?	/
C[C@@H]1CN([C@@H](C)CO)C(=O)c2cccc(NC(=O)c3ccc(-c4nccs4)cc3)c2O[C@H]1CN(C)Cc1ccc(C(F)(F)F)cc1	99*	-3	69	-4
COc1ccc(S(=O)(=O)Nc2ccc3c(c2)C(=O)N([C@H](C)CO)C[C@H](C)[C@@H](CN(C)Cc2ccc(Cl)c(Cl)c2)O3)cc1	51	-5	-7	0
C[C@@H]1CN([C@@H](C)CO)C(=O)c2cc(NC(=O)Cc3cn(C)c4ccccc34)ccc2O[C@@H]1CN(C)C(=O)Nc1cccc2ccccc12	125*	-1	34	-2
CC1=CC(C)(C)N(S(=O)(=O)c2ccc(C)cc2)c2ccccc21	111*	68*	59	-9
CCOC(=O)c1c(C(C)(C)C)oc2ccc(OCC(=O)OC)cc12	28	-25	-17	1
COC(=O)C1=C(N)OC2=C(C(=O)CC(C)(C)C2)C1c1ccc(C(=O)OC)cc1 (configuration not stated)	9	-26	-3	1
CC(C)c1ccc(NN2C(=O)CC(c3ccccc3)C2=O)cc1 (configuration not stated)	46	-51	-31	-1
CC1(C)CC[C@]2(C(=O)O)CC[C@]3(C)C(=CCC4[C@@]5(C)CC[C@H](O[C@@H]6O[C@H](CO)[C@@H](O)[C@H](O)[C@H]6O)[C@@](C)(CO)C5CC[C@]43C)[C@@H]2C1 (some centres not stated)	/	88*	/	/
C[C@H]1CN([C@@H](C)CO)C(=O)Cc2cc(NC(=O)CCN3CCOCC3)ccc2O[C@@H]1CN(C)Cc1ccc(-c2ccccc2)cc1	11	65*	-12	0
CC(=O)Oc1c(I)c(=O)n(C)c2ccccc12	121*	23	48	-12
C[C@@H]1CN([C@@H](C)CO)C(=O)c2cc(NC(=O)Cc3cn(C)c4ccccc34)ccc2O[C@@H]1CN(C)Cc1ccc(Oc2ccccc2)cc1	114*	/	38	/
C[C@@H]1CN([C@H](C)CO)C(=O)c2cc(NC(=O)Cc3cn(C)c4ccccc34)ccc2O[C@H]1CN(C)Cc1ccc(Cl)c(Cl)c1	?	9	47	0
COc1ccc(NC(=O)CSc2nc3c(c(C(F)(F)F)c2C#N)CCC3)c(OC)c1	1	/	-24	/
C[C@H]1CN([C@@H](C)CO)C(=O)Cc2cc(NC(=O)NC3CCCCC3)ccc2O[C@H]1CN(C)S(=O)(=O)c1ccc(Cl)cc1	128*	-43	45	-2
O=C(CSc1nc(SCC(=O)c2ccccc2)c2ccccc2n1)c1ccccc1	41	76*	5	1
Cc1ccccc1NC(=O)CN(c1ccc(Cl)c(Cl)c1)S(C)(=O)=O	26	/	6	1
COc1ccc(/C=C2\CC/C(=C\c3ccc(C)cc3)C2=O)cc1	11	/	-7	0
c1ccc(Cc2ccc[n+](Cc3ccccn3)c2)cc1	14	/	9	2
Cc1ccc(S(=O)(=O)N(C)C[C@@H]2Oc3ccc(NC(=O)NC4CCCCC4)cc3CC(=O)N([C@@H](C)CO)C[C@@H]2C)cc1	116*	/	43	0
COc1ccc([N+](=O)[O-])cc1NC(=O)C(C)N(c1ccc(C)cc1)S(C)(=O)=O (configuration not stated)	112*	/	34	0
O=C(Oc1ccc(-c2ccccc2)cc1)c1cccs1	23	4	-12	0
CC1=C(C#N)C(c2ccccc2)C(C#N)=C(C)N1	28	-31	7	-1
SMILES	NOMO-1 viab	Hedgehog inh	MITF inh	PD-1 reversal
COc1ccc(/C=C/C(=O)NC(C)(C)C)cc1	-6	-110	-61	0
CCN(CC)S(=O)(=O)c1ccc(Cl)c(C(=O)Oc2ccc(C)c(C)c2)c1	23	-31	1	2
O=C(CSc1nc(-c2ccccc2)cc(C(F)(F)F)n1)c1ccccc1	15	/	-3	2
Nc1cc2ncnc(Nc3cccc(Br)c3)c2cc1N	12	-38	-6	-1
CN(C)CCCNc1ncnc2c1sc1nc(N3CCOCC3)c3c(c12)CCC3	98*	/	-29	-2
Cc1noc(C)c1NC(=O)Nc1cccc2c1O[C@@H](CN(C)S(C)(=O)=O)[C@@H](C)CN([C@@H](C)CO)C2=O	102*	-18	34	-3
